Reference: PubChem BioAssay AID602274 (Sanford-Burnham Center for Chemical Genomics, 2012)
Out of some 360,000 compounds screened, about 160 (0.044%) were called active. No stated cut-off is given here; in the data, active means survival enhancement above about 18%; inactive means the rest. Shown is part of a subset that was picked to be rich in actives.

Assay: compounds raising survival of dissociated human iPSCs – cell-based, ATPlite luminescence, primary screen (AID 602274);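 further: cells exposed to compounds for 16 hours before the ATP read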
Settings: hiPSC single-cell survival, at 20 µM, active compounds read high, 100% = ROCK inhibitor wells, 0% = DMSO

Row | SMILES | survival enhancement
1 | CCCCSc1nnc2c(n1)OC=Nc1ccccc1-2 | 1% (inactive)
2 | N=C1C(=O)OCC1c1ccccc1NC(=O)CN1CCCCC1 (stereo not drawn) | -0.4% (inactive)
3 | CN1C(=O)[C@H]2[C@@H](C3CC3)N3C(=O)CN(Cc4ccccc4)C(=O)[C@@]3(C)[C@H]2C1=O | -2.2% (inactive)
4 | CC1CCCCC1NC(=O)Cn1c(=O)cnc2ccccc21 (stereo not drawn) | -0.7% (inactive)
5 | C=Cc1ccc(C(=O)N2CCCC(CCC(=O)N3CCN(c4ccccn4)CC3)C2)cc1 (stereo not drawn) | -0.4% (inactive)
6 | O=C(Nc1ccc(N2CCOCC2)nc1)c1c(F)cccc1F | -0.6% (inactive)
7 | CC1CCN(C(=O)/C(=C\c2ccccc2F)NC(=O)c2ccccc2)CC1 | -0.6% (inactive)
8 | CN(C)C(=O)CCc1ccc2c3c([nH]c2c1)[C@]1(C)[C@@H](C(=O)N2CCCCC2)C[C@H](CC(=O)NCCC2=CCCCC2)C(=O)N1CC3 | 1% (inactive)
9 | COc1ccc(S(=O)(=O)N(CCCN2CCCC2=O)Cc2cc3c(C)ccc(C)c3[nH]c2=O)cc1 | -2.2% (inactive)
10 | CCC(=O)c1ccc(OCC(O)CN2C(=O)NC(C)(C)C2=O)cc1 (stereo not drawn) | 0.2% (inactive)
11 | Nc1ncnc2c1ncn2[C@@H]1O[C@H](C(=O)NCC(F)(F)F)[C@@H](O)[C@H]1O | 1.8% (inactive)
12 | O=C(O)c1ccc(NS(=O)(=O)c2ccc3c(c2)C(=O)c2cc(S(=O)(=O)Nc4ccc(C(=O)O)cc4)ccc2-3)cc1 | 4.4% (inactive)
13 | CCN(CC)c1ccc(NC(=O)c2ccc(=O)[nH]c2)cc1S(=O)(=O)Nc1ccc(OC)cc1 | 1.7% (inactive)
14 | COC(=O)C1=C(C)N(C)C(=S)NC1c1cc(OC)ccc1OC (stereo not drawn) | -1.1% (inactive)
15 | CCn1c2c(c3ccc(OC)cc31)CCCC2=O | 0.7% (inactive)
16 | CC(=O)OCCN(CCCn1c(-c2ccncc2)nc2ccccc21)c1nc(-c2ccc(C)cc2)cs1 | 0.8% (inactive)
17 | COc1ccccc1NC(=O)N1CCCC1C(=O)NCc1cccs1 (stereo not drawn) | -0.5% (inactive)
18 | CCc1nc2ccc(C(=O)N3CCN(S(=O)(=O)CC)CC3)cn2c1N(C=O)CCC(C)C | 0.9% (inactive)
19 | O=C(CCCN1C(=O)c2ccccc2C1=O)Oc1ccc(Cl)cc1 | 3.7% (inactive)

Row | SMILES | survival enhancement
20 | O=C(OCCN1C(=O)c2ccccc2C1=O)[C@@H]1CC(O)CN1S(=O)(=O)c1ccccc1[N+](=O)[O-] (stereo partly drawn) | -1.2% (inactive)
21 | CCOC(=O)c1ccn(-c2nc(-c3ccco3)cc(C(F)(F)F)n2)n1 | -0.8% (inactive)
22 | O=C(NN=Cc1ccccc1O)C(=O)NN=Cc1ccccc1O | -1.8% (inactive)
23 | CC(=O)Nc1ccccc1C(=O)C(=O)Nc1ccc(F)cc1 | 3.3% (inactive)
24 | COC(=O)c1ccc(NC(=S)Nc2cccc(C)n2)cc1 | 0.3% (inactive)
25 | CN(Cc1ccc(C(F)(F)F)cc1)C(=O)[C@H]1O[C@@H](n2cnc3c(N)ncnc32)[C@H](O)[C@@H]1O | 20.3% (active)
26 | c1ccc2cc3c(NCCN4CCOCC4)ccnc3cc2c1 | -2.3% (inactive)
27 | CCOc1ccc(OCC)c(NC(=O)C(NS(=O)(=O)c2ccc3c(c2)oc(=O)n3C)C(C)C)c1 (stereo not drawn) | -3.4% (inactive)
28 | CC(=O)NNC1=Nc2ccccc2N(C)C(C)C1 (stereo not drawn) | -0.5% (inactive)
29 | Cc1cccc(-n2c(SCC(N)=O)nc3c(c2=O)C2(CCCCC2)Cc2ccccc2-3)c1 | -2.5% (inactive)
30 | C[C@H]1CN([C@@H](C)CO)C(=O)c2cc(Br)cnc2O[C@H]1CN(C)S(=O)(=O)c1cccs1 | 3.8% (inactive)
31 | COC(=O)CCSc1nccn1Cc1ccccc1 | 0.7% (inactive)
32 | Cn1c(=O)c2c(nc(Br)n2CCSc2nc3ccccc3o2)n(C)c1=O | 1.6% (inactive)
33 | CCNC(=O)N1CCCC(C(=O)c2ccc(-c3ccccc3)cc2)C1 (stereo not drawn) | 1.4% (inactive)
34 | CCC(Cc1ccccc1)NC(=O)C1CCCCC1 (stereo not drawn) | -0.3% (inactive)
35 | CCN1C[C@@H]2[C@@H]3C(=O)N(C)C(=O)[C@@H]3[C@](C)(C1=O)N2C(=O)c1ccccc1 | -1.3% (inactive)
36 | OCCC1CN(Cc2ccc3nsnc3c2)CCN1C1CCCC1 (stereo not drawn) | 1.5% (inactive)
37 | Cc1cc2cc3c(cc2nc1SCC(=O)Nc1c(C)cccc1C)CCC3 | -1.9% (inactive)
38 | COc1ccccc1NC(=O)C(C)OC(=O)CC1CCCC1 (stereo not drawn) | -0.5% (inactive)
